Shiga inhibitor: A qHTS for Small Molecule Inhibitors of Shiga Toxin | 290,000 compounds, 9.2% hits | inhibition, % at 38.7 µM | Vero cells, Shiga toxin protein synthesis inhibition reporter; in the data active = inhibition mostly above about 28%, no sharp cut-off; inactive = mostly below about 43%
NS1 inh: qHTS Assay for Inhibitors of Influenza NS1 Protein Function | Potency, µM (highest dose often 46.1 µM) | AID 2326, 2010 | 270,000 compounds, 0.4% hits; also: actives are rising curves; nearly all actives have a fitted effect of over 50% in size
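OD600 was taken as the measure of yeast growth restored by compound in an NS1-expressing S. cerevisiae strain. Cells had been washed out of glucose medium and diluted 1:100 into galactose -URA medium, pH 6.0.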
Pf growth 96h: Primary qHTS for delayed death inhibitors of the malarial parasite plastid, 96 hour incubation; 320,000 compounds, 6.9% hits; Potency, µM (titrated, usually from 28.7 µM), usual class: inhibitors; AID 504834, 2011; P. falciparum luciferase reporter growth, 96 h; active = well fitted inhibition curve with a large enough effect; inconclusive = small, poorly fitted or top-dose-only effect, or another doubt; inactive = no such curve, though single readings can be large or run the other way
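P. falciparum expressing integrated firefly luciferase grown in erythrocytes (2% hematocrit, 0.05% parasitemia final) with compounds for 96 hours at 37 C, 5% CO2. Growth inhibition read as loss of luminescence after adding luciferase detection reagent.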
CHX counter: Cycloheximide Counterscreen for Small Molecule Inhibitors of Shiga Toxin; cell reporter, cycloheximide protein synthesis inhibition counterscreen; max response, %; 300,000 compounds, 12% hits; in the data active = max response mostly above about 13%, no sharp cut-off; inactive = mostly below about 14%; also: read at 38.3 µM for the half of the compounds with a filed dose
SARS PLP yeast: qHTS of Yeast-based Assay for SARS-CoV PLP | 330,000 compounds, 0.19% hits | S. cerevisiae expressing SARS-CoV PLpro, growth rescue | Potency, µM (series often up to 32.9 µM), hits mostly activators | AID 485353, 2010; also: nearly all actives have a fitted effect of over 55% in size
Pf growth 48h: Primary qHTS for delayed death inhibitors of the malarial parasite plastid, 48 hour incubation. P. falciparum luciferase growth in erythrocytes, 48 h. Potency, µM (doses to about 28.7 µM), hits mostly inhibitors. 310,000 compounds, 5.9% hits; active = well fitted inhibition curve with a large enough effect; inconclusive = small, poorly fitted or top-dose-only effect, or another doubt; inactive = no such curve, though single readings can be large or run the other way
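Growth was read as firefly luciferase luminescence after a 48 h, 37 C, 5% CO2 exposure of compounds to reporter-bearing P. falciparum cultures (0.1% parasitemia, 2% hematocrit final) in Albumax-supplemented RPMI 1640.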
Of the large screens only hits and unclear results are named; the others gave an inactive call. Hits are enriched below; roughly 21% of the tested compounds scored in any of these assays. Unless noted, calls follow the shape of the full dose curve.

Cn1ncc(Br)c1C(=O)OCC(=O)Nc1nc(-c2ccccc2)cs1	Shiga inhibitor 31, CHX counter 19
COC(=O)c1cc(O)cc(OC)c1C(=O)c1c(O)cc(C)cc1O	Pf growth 96h 5.22µM, Pf growth 48h inconclusive
CN(/N=C/c1ccc([N+](=O)[O-])o1)c1ccccc1	CHX counter 33 (no result: NS1 inh)
O=C(O)c1ccc(C(=O)O)c(C(=O)c2ccc(NC(=O)c3ccccc3)cc2)c1	none
Cc1cc(NC(=O)c2cc(-c3ccc(C)s3)nc3ccccc23)no1	Pf growth 96h 12µM (no result: Pf growth 48h)
CC(=O)c1cccc(NC(=O)C(=O)Nc2cccc3ccccc23)c1	Shiga inhibitor 32, Pf growth 96h inconclusive, CHX counter 22
O=C(/C=C/c1ccc2c(c1)OCO2)NCCSCc1cccc(Cl)c1	CHX counter 21
CC(=O)Nc1ccc(NC(=O)CSc2nncn2C)cc1	Pf growth 96h inconclusive
COC(=O)C[N+](C)(C)C/C=C\c1ccccc1	Pf growth 96h inconclusive
Cc1c(C(=O)OCC(=O)N2CC(C)CC(C)C2)oc2ccccc12 (stereo not drawn)	none (no result: Shiga inhibitor, NS1 inh, CHX counter)
C=CCOc1ccc(C(c2c(C(=O)O)[nH]c3ccccc23)c2c(C(=O)O)[nH]c3ccccc23)cc1	NS1 inh inconclusive
COc1ccc(C(=O)CC(=O)C(=O)Nc2cc(OC)ccc2OC)cc1	Pf growth 96h inconclusive (no result: Pf growth 48h)
O=c1oc(C2(O)CCCCC2)cc2ccc(/C=C/c3ccc(F)cc3)cc12	Pf growth 96h inconclusive, Pf growth 48h inconclusive (no result: Shiga inhibitor, NS1 inh, CHX counter)
CCS(=O)(=O)c1nc(S(=O)(=O)c2ccc(C)cc2)c(N2CC(C)OC(C)C2)s1 (stereo not drawn)	Pf growth 96h 15µM
CCN(CC)S(=O)(=O)c1cc(NC(=S)NC(=O)C2CCCC2)ccc1C	none (no result: Shiga inhibitor, NS1 inh, Pf growth 96h, CHX counter, Pf growth 48h)
COc1ccccc1CNC(=O)C(CC(C)C)NS(=O)(=O)c1ccc2c(c1)oc(=O)n2C (stereo not drawn)	none (no result: Pf growth 48h)
O=C(COc1cccc(NC(=O)c2cccs2)c1)c1ccc(F)cc1	Shiga inhibitor active, Pf growth 96h inconclusive
CCC(=O)N(CCC(c1ccco1)C(C)C)Cc1ccccc1 (stereo not drawn)	Pf growth 96h inconclusive, Pf growth 48h inconclusive
COC(=O)c1cc(O)cc(OC)c1Oc1cc(C)cc(O)c1C(=O)O	Pf growth 48h 2.62µM
S=C(Nc1ccc2[nH]ccc2c1)NC1CCCCC1	Shiga inhibitor 65, CHX counter 37
COc1cccc(/C=N/n2c(-c3ccco3)nc3ccccc3c2=O)c1OC	none
COc1ccc(NC(=O)CC(CC(=O)O)c2cc(OC)c(OC)c(OC)c2)cc1 (stereo not drawn)	none
CN(C(=O)COC(=O)C12CC3CC(CC(C3)C1)C2)c1c(N)n(Cc2ccccc2)c(=O)[nH]c1=O	none (no result: Shiga inhibitor, NS1 inh, CHX counter)
CC1(C)c2cc(O)ccc2OC1N1CCOCC1 (stereo not drawn)	Pf growth 96h inconclusive (no result: Pf growth 48h)
CC(/C=N/NC(=O)c1n[nH]c2c1CCC2)=C\c1ccccc1	none (no result: Pf growth 96h)
CC(=O)c1ccc(NC(=S)Nc2cccc3ccccc23)cc1	Shiga inhibitor 106, NS1 inh inconclusive, CHX counter 73
CC(=O)N(C)c1ccc(NC(=S)Nc2ccccc2)cc1	none
O=C(NCc1ccccc1)c1ccc(CS(=O)(=O)c2ccccc2)o1	Pf growth 96h 10µM (no result: Pf growth 48h)
COc1cccc(NC(=O)CCN2C(=O)C3CC=CCC3C2=O)c1 (stereo not drawn)	Shiga inhibitor 73.3, Pf growth 96h inconclusive, CHX counter 49.2
COc1ccc(-c2c(C)nn(-c3ccccc3)c2NC(C)=O)cc1OC	NS1 inh inconclusive
COc1ccccc1N1CCN(C(CNC(=O)C2CCCCC2)c2cccnc2)CC1 (stereo not drawn)	Pf growth 96h inconclusive, Pf growth 48h inconclusive
CCCn1nc(C(=O)NNC(=O)c2cccc(S(=O)(=O)NC(C)C)c2)c2ccccc2c1=O	Pf growth 96h 1.2µM, Pf growth 48h 3.3µM
COC(=O)c1ccccc1NC(=S)NC(=O)C1CC1	none (no result: Pf growth 48h)
Cn1cccc1/C=N/NC(=O)CSc1nc2ccccc2[nH]1	CHX counter 20
COc1cccc(N=Cc2nc(-c3ccccc3)oc2OC(C)=O)c1	Shiga inhibitor 48
O=C(O)C1=C[C@@H](c2ccc3c(c2)OCO3)C[C@@H](OCc2ccc(CO)cc2)O1	none
NC(=O)C1=C[C@H](c2ccc3c(c2)OCO3)C[C@H](OCc2ccc(CO)cc2)O1	Shiga inhibitor 49, CHX counter 43
O=C(NCc1ccccc1)c1ccc(CS(=O)(=O)c2ccc(Br)cc2)o1	Pf growth 96h inconclusive
CC(C)Cn1c(SCC(=O)N2CCOCC2)nc2ccccc2c1=O	Pf growth 96h inconclusive (no result: Shiga inhibitor, NS1 inh, CHX counter)
Cc1cc(NC(=O)c2cc(-c3ccccc3C)nc3ccccc23)no1	Pf growth 96h inconclusive, Pf growth 48h inconclusive
CCc1noc(C)c1C(=O)N1CCN(S(=O)(=O)c2ccc(Cl)s2)CC1	Pf growth 48h inconclusive (no result: Shiga inhibitor, NS1 inh, CHX counter)
COc1ccc(/C=C/C(=O)Nc2ccccc2C(F)(F)F)cc1OC	none
COC(CN(C(=O)CCl)C(C(=O)NC1CCCC(C)C1C)c1ccc(C)cc1)OC (stereo not drawn)	Pf growth 96h inconclusive
Cc1cc(C)cc(OC(=O)COc2ccccc2C)c1	Pf growth 96h inconclusive
O=C1CSC(c2ccccn2)N1c1cccc(Cl)c1 (stereo not drawn)	Pf growth 96h inconclusive
COC(=O)C(C)N1C(=O)S/C(=C\c2ccc(-c3ccc(C(=O)O)cc3C)o2)C1=O (stereo not drawn)	Shiga inhibitor 89, CHX counter 44
CN=c1scc(C)n1/N=C/c1ccc(O)cc1O	Shiga inhibitor 30, CHX counter 25
CO/N=C(/C(=O)N[C@@H]1C(=O)N2C(C(=O)O)=CCS[C@H]12)c1cnc(N)s1	none
Cc1csc(Nc2nc(N)c(C(=O)Nc3ccccc3)o2)n1	Shiga inhibitor 98, Pf growth 96h 3.3µM, CHX counter 39
O=C(/C=C\c1ccco1)c1ccc(NC(=O)c2ccco2)cc1	CHX counter 26
OCCC1CN(Cc2nc3c(s2)CCCC3)CCN1Cc1ccccc1 (stereo not drawn)	Pf growth 48h inconclusive
O=C(NCc1ccc(Cl)c(Cl)c1)c1ccc2c(c1)OCO2	Pf growth 96h inconclusive
CCOc1cc(C(=O)OCc2cc(=O)n3c(C)csc3n2)ccc1OC	none (no result: Shiga inhibitor, NS1 inh, Pf growth 96h, CHX counter, Pf growth 48h)
O=C(CN1CCN(S(=O)(=O)c2ccc(Cl)s2)CC1)N1CCOCC1	none
O=C(Oc1ccc(C(=S)N2CCOCC2)cc1)c1ccccc1	Pf growth 96h inconclusive (no result: NS1 inh)
O=C(Nc1ccccn1)c1cc(-c2ccc(Cl)s2)nc2ccccc12	Pf growth 96h inconclusive, Pf growth 48h inconclusive (no result: Shiga inhibitor, NS1 inh, CHX counter)
O=C(CSc1nnnn1-c1cccnc1)Nc1cccc(Cl)c1	none
Oc1ccc(N=Nc2ccc3ccccc3c2)cc1	CHX counter 40.3 (no result: Shiga inhibitor)
COc1cc(-c2ccc(-[n+]3nc(-c4ccccc4)nn3-c3ccc([N+](=O)[O-])cc3)c(OC)c2)ccc1-[n+]1nc(-c2ccccc2)nn1-c1ccc([N+](=O)[O-])cc1	Pf growth 96h 6.7µM, Pf growth 48h 5.4µM (no result: Shiga inhibitor, NS1 inh, CHX counter, SARS PLP yeast)
CC1(C)CC(C(CCN(Cc2ccccc2)C(=O)c2ccco2)c2ccc(F)cc2)CCO1 (stereo not drawn)	Pf growth 96h 1.47µM, Pf growth 48h 11.7µM
CCC(=O)N1CCc2cc(S(=O)(=O)NCCN3CCC(C)CC3)ccc21	NS1 inh inconclusive, Pf growth 96h 1.65µM (no result: Pf growth 48h)
Cc1ccc(NC(=O)CSc2nc(NS(=O)(=O)c3ccc(C)cc3)cc(=O)[nH]2)cc1	Pf growth 48h 5.22µM (no result: Pf growth 96h)

Compound activity deposited in PubChem by National Center for Advancing Translational Sciences (NCATS).
